Assay results published in PubChem BioAssay (EPA / NIEHS).
Calls of active or inactive are those of the source. The calls were made as follows: active = hit-call score of the fitted dose curve at least 0.9, where 1 is the maximum; inactive = score below 0.9.

The compounds below were run against rat CYP2A1, Cyp2a1 (gene 24894) (UniProt P11711) (assay: NVS_ADME_rCYP2A1: NovaScreen (NVS) CYP450-related Enzyme Activity (ADME) Assay for rat CYP2A1 (AID 2283114)).
Method: NVS_ADME_rCYP2A1 is a biochemical, single-readout assay that uses extracted gene-proteins in a cell-free assay. Measurements were taken 0.75 hour after chemical dosing in a 96-well plate.NVS_ADME_rCYP2A1 is one of one assay component(s) measured or calculated from the NVS_ADME_rCYP2A1 assay. It is designed to make measurements of enzyme activity, a form of enzyme reporter, as detected with fluorescence intensity signals by Fluorescence technology.Data from the assay component NVS_ADME_rCYP2A1 was analyzed into 1 assay endpoint. This assay endpoint, NVS_ADME_rCYP2A1, was analyzed in the positive analysis fitting direction relative to Acetonitrile as the negative control and baseline of activity. Using a type of enzyme reporter, loss-of-signal activity can be used to understand changes in the enzymatic activity as they relate to the gene Cyp2a1. Furthermore, this assay endpoint can be referred to as a primary readout, because this assay has produced multiple assay endpoints where this one serves a enzymatic activity function. To generalize the intended target to other relatable targets, this assay endpoint is annotated to the cyp intended target family, where the subfamily is xenobiotic metabolism.
Binding assays used specific radioligands (tritiated, iodinated) with non-radioactive competitive displacement ligands in agonist or antagonist protocols (as indicated) and various reference compounds and inhibitors to titrate specific binding to receptors and transporters. Most enzyme assays (CYPs, kinases, phosphatases, proteases, HDACs) used recombinant protein and specific substrates (fluorescence mostly, some colorimetric and radioactive) and inhibitors, followed by a biochemical separation of substrate and product. All assays for the biochemical HTS were initially run in duplicate at a single concentration (10 uM for CYP450 assays and 25 uM for all others). Assay-chemical combinations meeting a pre-defined threshold (e.g., 30% inhibition and other criteria defined below) were then run in singleton concentration-response format with maximum concentration of 20 uM for CYPs and 50 uM for all others. Each assay was run with positive and negative controls, and concurrent controls on every plate. The follow-up (secondary) screen tested active chemical-pairs in concentration series, as well as a few additional assays not tested in the primary screen, some selected negative inactives, and several cases re-run in the concentration series for confirmatory purposes.

Sequence of rat CYP2A1, Cyp2a1 (gene 24894) (P11711 whole entry, looked up): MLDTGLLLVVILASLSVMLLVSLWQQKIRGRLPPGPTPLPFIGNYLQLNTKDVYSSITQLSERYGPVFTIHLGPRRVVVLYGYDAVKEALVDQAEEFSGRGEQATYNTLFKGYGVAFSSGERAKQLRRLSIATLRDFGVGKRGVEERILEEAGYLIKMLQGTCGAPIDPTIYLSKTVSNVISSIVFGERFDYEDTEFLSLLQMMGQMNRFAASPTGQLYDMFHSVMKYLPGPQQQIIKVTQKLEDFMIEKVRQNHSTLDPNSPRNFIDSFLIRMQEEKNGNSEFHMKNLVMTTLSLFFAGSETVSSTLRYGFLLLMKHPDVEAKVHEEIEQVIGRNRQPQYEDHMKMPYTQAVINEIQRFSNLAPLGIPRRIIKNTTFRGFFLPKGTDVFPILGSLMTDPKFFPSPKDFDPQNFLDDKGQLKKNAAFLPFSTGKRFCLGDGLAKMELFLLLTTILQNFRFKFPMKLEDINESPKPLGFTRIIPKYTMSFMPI

| Compound | AC50 | outcome |
| --- | --- | --- |
| CCCN(CCC)c1c([N+](=O)[O-])cc(S(N)(=O)=O)cc1[N+](=O)[O-] | 2.62 µM (active) | – |
| CCOC(=O)CC(SP(=S)(OC)OC)C(=O)OCC (stereo not drawn) | 5.52 µM (active) | – |
| CCOP(=S)(OCC)SCn1c(=O)oc2cc(Cl)ccc21 | 3.22 µM (active) | – |
| CO/C=C(/C(=O)OC)c1ccccc1Oc1cc(Oc2ccccc2C#N)ncn1 | 3.83 µM (active) | – |
| N#CC(CCc1ccc(Cl)cc1)(Cn1cncn1)c1ccccc1 (stereo not drawn) | – | inactive |
| Cc1ccc(-c2c(Cl)nc(C#N)n2S(=O)(=O)N(C)C)cc1 | 7.38 µM (active) | – |
| CN(C)C(=S)SSC(=S)N(C)C | 2.83 µM (active) | – |
| CC1COC(Cn2cncn2)(c2ccc(Oc3ccc(Cl)cc3)cc2Cl)O1 (stereo not drawn) | 0.14 µM (active) | – |
| COc1ccc(C(c2ccc(OC)cc2)C(Cl)(Cl)Cl)cc1 | – | inactive |
| CC1=C(C(=O)Nc2ccccc2)SCCO1 | 6.72 µM (active) | – |
| CCOC(=O)C(Cl)Cc1cc(-n2nc(C)n(C(F)F)c2=O)c(F)cc1Cl (stereo not drawn) | – | inactive |
| OC(c1ccc(Cl)cc1)(c1cncnc1)c1ccccc1Cl (stereo not drawn) | 4.33 µM (active) | – |
| COC(=O)c1ccccc1C(=O)OC | – | inactive |
